Arbovirus inh = blocks arbovirus infection; 0.37% of 200,000 active; inhibition, % at 10 µM; arbovirus infection cell-based antiviral screen; AID 1251; in the data active = inhibition above about 30%
Measles CPE = protection of cells from measles virus. Measles virus-infected cells, CPE protection, absorbance. protection (pct of control), % at 4 µM. 1.5% of 140,000 active. AID 841; in the data active = protection mostly above about 24%, no sharp cut-off; inactive = mostly below about 26%
ROMK primary = human ROMK K+ channel modulation, primary screen | 2% of 130,000 active | P48048 | B-score at 10 µM | Tet-inducible ROMK, thallium flux fluorescence; actives lie on both sides;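 active = signal ratio slope over the read window, or its plate-corrected B-score, at least 3 SD from the plate mean, either direction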;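 also: B-score of the F/F0 ratio slope over 7 to 12 s after thallium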
Target sequence (P48048 whole entry, looked up): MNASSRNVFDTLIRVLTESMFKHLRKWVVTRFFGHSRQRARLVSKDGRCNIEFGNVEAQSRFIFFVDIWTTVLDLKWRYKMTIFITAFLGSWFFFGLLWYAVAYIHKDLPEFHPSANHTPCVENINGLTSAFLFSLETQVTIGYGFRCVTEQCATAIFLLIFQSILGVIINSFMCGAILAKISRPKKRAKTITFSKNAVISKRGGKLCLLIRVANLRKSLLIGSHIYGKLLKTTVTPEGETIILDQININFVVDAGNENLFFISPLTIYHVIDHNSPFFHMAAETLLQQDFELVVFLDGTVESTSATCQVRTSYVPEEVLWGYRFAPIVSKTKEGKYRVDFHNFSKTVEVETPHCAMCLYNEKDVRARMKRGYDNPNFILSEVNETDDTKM
HSV augment = HSV replication enhancement | HSV replication augmentation in cells, fold increase | maximum fold increase | 0.005% of 220,000 active; in the data active = maximum fold increase above about 1.5; inconclusive = no clear call, values can overlap the other calls; tested in PC3 cells
KCC2 mod = modulates chloride dependent transport by human KCC2; Q9H2X9; KCC2 cells, thallium flux FluoZin-2 fluorescence; B-score of Tl+ flux slope (higher = more flux/activation; lower = inhibition) at 10 µM; 2.2% of 190,000 active; AID 1456;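 active = thallium flux slope and its plate-corrected score both differing from the plate sample mean at a set confidence after two filtering rounds, in either direction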;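 also: slope of fluorescence scaled to starting intensity during 10 to 20 s after thallium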
KCC2 secondary = KCC2 (human) modulation, secondary assay; shares compounds with KCC2 mod; normalised thallium flux (F/F0 slope) at 10 µM; 15% of 3,700 active; AID 1713; HEK293-KCC2, thallium flux, FluoZin2 fluorescence; hits give high values;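 active = thallium flux slope above the same plate's solvent-only control mean plus 3 SD; inconclusive = the two replicate wells disagree; inactive = no significant difference from solvent-only control wells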
KCC2 bumet counter = thallium flux despite bumetanide block in KCC2 cells, secondary assay 3; shares compounds with KCC2 mod; HEK293-KCC2 + bumetanide/ouabain, thallium flux FluoZin2; hits give high values; normalized thallium flux at 10 µM; 49% of 3,700 active;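 active = thallium entry rate above the same plate's blocked-transporter control wells by more than 3 SD; inconclusive = the two repeat wells disagree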;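 also: raw slope of fluorescence over initial fluorescence between 10 and 20 s after thallium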
KCC2 sec2 = confirmation of human KCC2 transport modulators; normalized thallium flux at 10 µM; shares compounds with KCC2 mod; AID 1715; HEK293-KCC2, thallium flux FluoZin2 fluorescence; actives lie on both sides; F/F0 rise rate, 10–20 s post-thallium; 23% of 3,700 active;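 active = thallium flux slope more than 3 SD above or below the plate's solvent-only control mean, mostly below; inconclusive = the two repeat wells disagreed; inactive = no significant shift from solvent-only controls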;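 also: raw slope with 0.1% DMSO as baseline and bumetanide as block control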
HEK counter1 = counter-screen for KCC2 modulators: effect in parental HEK293 cells. shares compounds with KCC2 mod. thallium flux FluoZin2, ouabain; baseline-ratio fluorescence slope, 10–20 s after thallium. thallium flux rate (normalised fluorescence) at 10 µM. 46% of 3,700 active. AID 1716;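 active = thallium flux rate significantly above the same plate's solvent-only control wells, beyond their mean plus 3 SD; inconclusive = the two replicate wells gave conflicting results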
KCC2 retest ouab = confirmation of human KCC2 modulators with ouabain | shares compounds with KCC2 mod | AID 1717 | 48% of 3,700 active | HEK293-KCC2, thallium flux FluoZin2 fluorescence; bidirectional: low = inhibitor, high = activator | raw Tl+ flux slope (below DMSO = inhibition, above = activation) at 10 µM;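 active = thallium flux slope beyond 3 SD from same-plate DMSO control mean in most replicates, usually higher, sometimes lower; inconclusive = repeat tests gave conflicting results; inactive = no significant difference from controls in most replicates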;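 also: slope of initial-normalized fluorescence between seconds 10 and 20 after thallium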
HEK counter2 = counter-screen for KCC2 modulators: effect in parental HEK293 cells; shares compounds with KCC2 mod; thallium flux FluoZin-2 fluorescence slope; thallium flux slope at 10 µM; 33% of 3,700 active;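 active = thallium flux slope above the same plate's solvent-control mean plus 3 SD in both duplicate wells; inconclusive = duplicate wells that disagreed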;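 also: run without ouabain in cells lacking the KCC2 cotransporter; slope of fluorescence scaled to its starting value between 10 and 20 s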
* marks the source's active call; other numbers are inactive results; i = inactive; ? = inconclusive; nt = no result shown. Only some compounds are listed: those with a hit (about 4% of all), similar ones and a draw of the others.

SMILES	Arbovirus inh	Measles CPE	ROMK primary	HSV augment	KCC2 mod	KCC2 secondary	KCC2 bumet counter	KCC2 sec2	HEK counter1	KCC2 retest ouab	HEK counter2
O=S1(=O)C=C(SCc2ccc(F)cc2)Nc2ccccc21	9.0	nt	-1.04	i	-4.34*	0.00783	0.00632	0.0278	0.00714	0.0269*	0.0105
COC(=O)/C=C1/SC(=Nc2ccc(C)cc2C)NC1=O	27.2	5.0	1.24	nt	-0.447	nt	nt	nt	nt	nt	nt
CCOC(=O)c1cc(C(=O)OCC)c(=O)[nH]c1N1CCCC1	3.9	nt	0.246	i	-0.477	nt	nt	nt	nt	nt	nt
O=C(NC(=S)NCc1cccnc1)c1cccc2ccccc12	4.1	nt	-0.18	i	0.781	nt	nt	nt	nt	nt	nt
O=C(O)CCCCCCNS(=O)(=O)c1ccccc1	0.7	19.7	-0.251	i	0.301	nt	nt	nt	nt	nt	nt
COC(=O)c1ccccc1NC(=O)CNc1cc(Cl)ccc1N1CCOCC1	22.9	3.8	nt	i	-1.3	nt	nt	nt	nt	nt	nt
C[C@H]1[C@@H](OC(=O)CCC(=O)O)O[C@@H]2OC3(C)CC[C@H]4[C@H](C)CC[C@@H]1[C@@]24OO3	nt	nt	nt	i	nt	nt	nt	nt	nt	nt	nt
COc1cc(CNC(C)c2ccccc2)cc(Cl)c1OCC(=O)Nc1ccccc1 (centres undefined)	6.6	nt	0.303	i	0.117	nt	nt	nt	nt	nt	nt
CC1=C(C(=O)Nc2ccccc2)C(c2ccco2)C(C#N)=C(SCC(=O)OC(C)C)N1 (centres undefined)	1.7	4.9	nt	i	-2.94	nt	nt	nt	nt	nt	nt
Cc1ccccc1NS(=O)(=O)c1cc(C(=O)NCc2ccco2)ccc1C	0.6	30.7	-1.83	i	nt	nt	nt	nt	nt	nt	nt
COc1ccc(/C=C/C(=O)c2ccccc2O)cc1	-6.6	5.7	0.0343	i	1.24	nt	nt	nt	nt	nt	nt
CCOc1ccc(NC(=O)Nc2cccnc2)cc1	-3.3	nt	0.698	i	0.463	nt	nt	nt	nt	nt	nt
O=c1oc2ccccc2c(Nc2cc3ccccc3cc2O)c1[N+](=O)[O-]	-6.7	nt	1.74	i	-4.3*	0.00647	0.00457	?	0.00646	0.0161*	0.00832*
C[C@@H]1C=C(C(=O)NCc2nc3ccccc3[nH]2)O[C@H](OCCCCO)C1	nt	nt	nt	i	nt	nt	nt	nt	nt	nt	nt
N#CC1=C(N)NC(SCC(=O)Nc2ccccc2)=C(C#N)C12CCCCC2	-18.4	11.0	nt	i	nt	nt	nt	nt	nt	nt	nt
O=C(NC(=S)NCc1ccc2c(c1)OCO2)c1ccccc1	-3.1	4.9	-0.223	i	12*	0.00911	0.019*	0.0268	0.00902*	?	?
Oc1ccccc1C1CC(c2cccs2)=NC(c2ccc(Cl)cc2)N1 (centres undefined)	-25.9	nt	-0.198	i	0.983	nt	nt	nt	nt	nt	nt
Cc1ccc(/C=C2\SC(=S)N(c3c(C)n(C)n(-c4ccccc4)c3=O)C2=O)cc1	-9.1	17.6	-0.28	i	-3.92*	0.0106	?	0.0255*	0.0043	0.0145*	0.012
O=[N+]([O-])c1cc(Br)c(O)c(/C=N/Nc2nnnn2-c2cccc3ccccc23)c1	-19.3	15.8	2.48	i	-3.24*	0.00727	0.00398	?	?	?	0.00984
COc1cc(NC(=O)C(C)C)ccc1NC(=O)c1ccco1	-6.0	5.2	nt	i	nt	nt	nt	nt	nt	nt	nt
S=C(N/N=C/c1ccc2ncccc2c1)Nc1ccccc1	-13.9	nt	0.338	i	6.5*	0.0173	0.0215*	0.029	0.0112*	0.0194	0.014*
CCOC(=O)c1cnn(-c2nc(OC)cc(OC)n2)c1C(F)(F)F	-8.8	11.9	nt	i	-10.7*	0.00694	0.00427	0.0295	0.00732	0.0186	0.0103
Cc1ccc2[nH]c(=O)c3cc(C(=O)NCCN4CCN(C)CC4)sc3c2c1	2.5	7.7	nt	i	-0.055	nt	nt	nt	nt	nt	nt
Cc1ccccc1-c1noc(CCC(=O)NCc2ccco2)n1	nt	nt	nt	i	0.51	nt	nt	nt	nt	nt	nt
Cc1cccc(NC(=S)NNc2ncc(C(F)(F)F)cc2Cl)c1	-5.2	11.2	0.644	i	15.8*	0.0112	0.118*	0.0323	0.0272*	0.0546*	0.0139*
SMILES	Arbovirus inh	Measles CPE	ROMK primary	HSV augment	KCC2 mod	KCC2 secondary	KCC2 bumet counter	KCC2 sec2	HEK counter1	KCC2 retest ouab	HEK counter2
COc1ccccc1CNc1n[nH]c(NCc2ccccc2OC)n1	1.9	12.4	-0.0268	i	nt	?	0.00498	0.0295	0.00751	0.0181	0.0109
O=C(NC(=S)Nc1ccc(CN2CCCCC2)cc1)c1cccc(OCc2ccccc2)c1	-20.3	nt	0.143	i	1.34	nt	nt	nt	nt	nt	nt
Cc1nnc(NC(=O)c2ccc3ccccc3c2)o1	-12.5	5.6	0.905	i	nt	0.012*	0.0158*	0.0299	0.0107*	0.0261*	0.0104
COc1ccc(C2/C=C\CN(CC3CC3)CC(=O)N2Cc2ccc(F)cc2)cc1 (centres undefined)	nt	nt	nt	i	-3.44*	0.00699	0.0063	0.0314	0.00733	0.0169*	0.0106
C/C(=C\C(=O)c1ncc(C(F)(F)F)cc1Cl)N(C)C	2.0	nt	-0.706	i	-0.0462	nt	nt	nt	nt	nt	nt
CC(=O)c1cccc(NC(=O)COC(=O)COc2c(Cl)cc(Cl)c3ccc(C)nc23)c1	-3.2	nt	nt	i	4.6*	0.0103	0.0192*	0.0319	0.0128*	0.025	0.0113*
CCOC(=O)Cn1c2ccccc2c2nc(C)sc21	-3.9	nt	-1.68	i	0	nt	nt	nt	nt	nt	nt
Cc1c(C(=O)Nc2ccccn2)oc2ccccc12	-0.4	3.6	nt	i	-1.62	nt	nt	nt	nt	nt	nt
COC(=O)C1=NN(C(=O)c2ccc(Br)cc2)C(O)(C(C)(C)C)C1 (centres undefined)	4.6	nt	0.00262	i	65.8*	0.0486*	0.136*	0.0464*	?	0.0995*	0.0215*
CCC(C)(C)NC(=O)C(c1cccnc1)N(C(=O)c1csnn1)c1ccccc1 (centres undefined)	-2.2	nt	1.37	i	1.6	nt	nt	nt	nt	nt	nt
Oc1c(N=NC(=S)Nc2ccccc2F)c2ccccc2n1Cc1ccccc1	-6.3	nt	0.174	i	20.6*	?	0.046*	0.0324	?	0.0298*	?
COc1ccc(CCNC(=O)C2CC3Cn4c(nc5ccccc54)C3N2c2ccccc2)cc1 (centres undefined)	nt	nt	nt	i	nt	nt	nt	nt	nt	nt	nt
CC(/C=C/c1ccco1)=N\NC(=O)COc1ccc(C)c(C)c1	-10.7	nt	0.921	i	-0.314	nt	nt	nt	nt	nt	nt
Cn1c(SCc2cccc([N+](=O)[O-])c2)nc2c(c1=O)SCC2	11.9	nt	0.0321	i	-1.96	nt	nt	nt	nt	nt	nt
Cc1onc(-c2ccccc2)c1C(=O)NC(=S)NNC(=O)c1ccco1	nt	nt	nt	i	6.64*	0.0183	0.0141*	0.0299	0.0142*	0.0207	0.0155*
